In PubChem BioAssay AID1159580 (chemical genetic matrix, 2015):
Hit rate of the full screen: of about 5,500 compounds, about 2,000 (36%) were called active. About 18% were inconclusive and are not listed. No stated cut-off is given here; in the data, active means normalized growth mostly below about 0.91 (no sharp cut-off); inconclusive means no clear call, values can overlap the other calls; inactive means mostly above about 0.92. Some of the results follow.

Assay: chemical genetic growth profiling, strain panel (AID 1159580);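 further: tested at 20 µM; growth read once vehicle control cultures reached saturation at 30 °C; 1 = growth at the plate median or of vehicle wells; lower values mean less growth of the strain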
Conditions: S. cerevisiae deletion strains, growth OD

Measured: normalized growth

COC(=O)/C(C)=C\CC12OC(C)(C)C3CC(C=C4C(=O)c5c(OC)c6c(c(CC=C(C)C)c5OC431)OC(C)(CCC=C(C)C)C=C6)C2=O (centres undefined)
inactive: locus YAL021C, strain ccr4, active compounds read low 0.991 | locus YAL026C, strain drs2, active compounds read low 1.02 | locus YAL030W, strain snc1, active compounds read low 1.03 | locus YBL061C, strain skt5, active compounds read low 1.02 | locus YBR009C, strain hhf1, active compounds read low 0.999 | locus YBR021W, strain FUR4, active compounds read low 1.03 | locus YBR023C, strain chs3, active compounds read low 1.01 | locus YBR171W, strain sec66, active compounds read low 1.03 | locus YBR229C, strain ROT2, active compounds read low 1.01 | locus YBR231C, strain swc5, active compounds read low 1.03 | locus YBR279W, strain paf1, active compounds read low 1.01 | locus YCL011C, strain gbp2, active compounds read low 1.02 | locus YCL016C, strain dcc1, active compounds read low 1.01 | locus YCL029C, strain bik1, active compounds read low 0.983 | locus YCL061C, strain MRC1, active compounds read low 1.01 | locus YCL069W, strain vba3, active compounds read low 1.02 | locus YCR088W, strain abp1, active compounds read low 1.02 | locus YDL005C, strain med2, active compounds read low 1.03 | locus YDL035C, strain GPR1, active compounds read low 0.964 | locus YDL040C, strain nat1, active compounds read low 1.01 | locus YDL074C, strain BRE1, active compounds read low 0.963 | locus YDL101C, strain DUN1, active compounds read low 1.01 | locus YDL185W, strain tfp1, active compounds read low 1.01 | locus YDL192W, strain arf1, active compounds read low 0.987 | locus YDR001C, strain nth1, active compounds read low 1.02 | locus YDR069C, strain doa4, active compounds read low 1.03 | locus YDR101C, strain arx1, active compounds read low 0.989 | locus YDR137W, strain rgp1, active compounds read low 0.946 | locus YDR150W, strain NUM1, active compounds read low 1.01 | locus YDR159W, strain sac3, active compounds read low 1.06 | locus YDR162C, strain NBP2, active compounds read low 0.941 | locus YDR195W, strain ref2 1.02 | locus YDR297W, strain sur2, active compounds read low 1.04 | locus YDR318W, strain mcm21, active compounds read low 0.982 | locus YDR334W, strain swr1, active compounds read low 1.02 | locus YDR335W, strain msn5, active compounds read low 1.02 | locus YDR388W, active compounds read low 0.985 | locus YDR392W, strain spt3, active compounds read low 0.966 | locus YDR502C, strain sam2, active compounds read low 0.979 | locus YEL003W, strain gim4, active compounds read low 1.01 | locus YEL037C, strain rad23, active compounds read low 1.01 | locus YEL061C, strain CIN8 (second series), active compounds read low 1.02 | locus YEL061C, strain CIN8, active compounds read low 1 | locus YER015W, strain faa2, active compounds read low 1.02 | locus YER016W, strain bim1, active compounds read low 1.01 | locus YER110C, active compounds read low 0.988 | locus YER111C, strain swi4, active compounds read low 1.02 | locus YER155C, strain BEM2 (second series), active compounds read low 1.02 | locus YER155C, strain BEM2, active compounds read low 1.01 | locus YER167W, strain BCK2, active compounds read low 0.993 | locus YFR010W, strain ubp6, active compounds read low 1.03 | locus YGL078C, strain dbp3, active compounds read low 0.989 | locus YGL086W, strain mad1, active compounds read low 0.974 | locus YGL167C, strain pmr1, active compounds read low 1.02 | locus YGL173C, strain kem1, active compounds read low 1.02 | locus YGL227W, strain vid30, active compounds read low 1.02 | locus YGL240W, strain doc1, active compounds read low 1.02 | locus YGL248W, strain PDE1, active compounds read low 0.986 | locus YGL253W, strain hxk2, active compounds read low 1.01 | locus YGR135W, strain pre9, active compounds read low 0.997 | locus YGR252W, strain gcn5, active compounds read low 0.987 | locus YHR013C, strain ard1, active compounds read low 0.996 | locus YHR027C, strain rpn1, active compounds read low 1.02 | locus YHR030C, strain SLT2, active compounds read low 1 | locus YHR079C, strain IRE1 (second series), active compounds read low 1 | locus YHR094C, strain hxt1, active compounds read low 1.01 | locus YHR129C, strain ARP1, active compounds read low 0.985 | locus YHR142W, strain chs7, active compounds read low 1.04 | locus YHR200W, strain rpn10, active compounds read low 0.991 | locus YIL066C, strain RNR3, active compounds read low 0.96 | locus YIL073C, strain SPO22, active compounds read low 0.878 | locus YIL125W, strain kgd1, active compounds read low 0.992 | locus YIR030C, strain dcg1, active compounds read low 0.989 | locus YJL092W, strain hpr5, active compounds read low 1.02 | locus YJL095W, strain BCK1 (second series), active compounds read low 1.01 | locus YJL095W, strain BCK1, active compounds read low 0.961 | locus YJL115W, strain asf1, active compounds read low 1.03 | locus YJL129C, strain trk1, active compounds read low 0.987 | locus YJL134W, strain LCB3, active compounds read low 1 | locus YJL154C, strain vps35, active compounds read low 1.02 | locus YJL164C, strain tpk1, active compounds read low 0.988 | locus YJL166W, strain qcr8, active compounds read low 1.01 | locus YJL168C, strain set2, active compounds read low 0.982 | locus YJL187C, strain SWE1 (second series), active compounds read low 0.976 | locus YJL187C, strain SWE1, active compounds read low 1.01 | locus YJR043C, strain POL32, active compounds read low 0.998 | locus YJR075W, strain HOC1, active compounds read low 0.999 | locus YKL009W, strain mrt4, active compounds read low 0.964 | locus YKL068W, active compounds read low 0.992 | locus YKL085W, strain MDH1 (second series), active compounds read low 0.993 | locus YKL085W, strain MDH1, active compounds read low 0.993 | locus YKL160W, strain elf1, active compounds read low 1.02 | locus YKR001C, strain vps1, active compounds read low 0.97 | locus YKR026C, strain gcn3, active compounds read low 1.02 | locus YKR091W, strain srl3, active compounds read low 1.01 | locus YLL001W, strain dnm1, active compounds read low 1 | locus YLL026W, active compounds read low 1.01 | locus YLL041C, strain sdh2, active compounds read low 1.02 | locus YLR027C, strain aat2, active compounds read low 1.01 | locus YLR039C, strain RIC1, active compounds read low 0.893 | locus YLR058C, strain SHM2, active compounds read low 0.993 | locus YLR102C, strain apc9, active compounds read low 1 | locus YLR221C, strain rsa3, active compounds read low 1.02 | locus YLR258W, strain gsy2, active compounds read low 1.03 | locus YLR262C, strain YPT6 (second series), active compounds read low 0.993 | locus YLR262C, strain YPT6, active compounds read low 0.986 | locus YLR268W, strain sec22, active compounds read low 0.961 | locus YLR320W, strain mms22, active compounds read low 1.01 | locus YLR330W, strain CHS5, active compounds read low 1.01 | locus YLR342W, strain FKS1 (second series), active compounds read low 0.977 | locus YLR342W, strain FKS1, active compounds read low 1.03 | locus YLR357W, strain rsc2, active compounds read low 1.01 | locus YLR370C, strain arc18, active compounds read low 1.01 | locus YLR371W, strain rom2, active compounds read low 1.02 | locus YLR384C, strain iki3, active compounds read low 1.01 | locus YLR418C, strain cdc73, active compounds read low 0.941 | locus YML016C, strain PPZ1, active compounds read low 0.994 | locus YML032C, strain rad52, active compounds read low 1 | locus YML120C, strain ndi1, active compounds read low 1.01 | locus YML124C, strain tub3, active compounds read low 0.994 | locus YMR058W, strain fet3, active compounds read low 1.02 | locus YMR078C, strain ctf18, active compounds read low 0.999 | locus YMR125W, strain sto1, active compounds read low 1.02 | locus YMR129W, active compounds read low 1.02 | locus YMR205C, strain PFK2, active compounds read low 0.993 | locus YMR223W, strain ubp8, active compounds read low 0.981 | locus YMR231W, strain pep5, active compounds read low 0.99 | locus YMR263W, strain SAP30, active compounds read low 1 | locus YMR307W, strain GAS1, active compounds read low 1.08 | locus YNL067W, strain RPL9B, active compounds read low 0.988 | locus YNL071W, strain lat1, active compounds read low 1.02 | locus YNL128W, strain TEP1, active compounds read low 0.991 | locus YNL209W, strain ssb2, active compounds read low 1.01 | locus YNL233W, strain BNI4, active compounds read low 0.988 | locus YNL248C, strain rpa49, active compounds read low 1.03 | locus YNL250W, strain rad50, active compounds read low 0.985 | locus YNL271C, strain bni1, active compounds read low 0.982 | locus YNL298W, strain CLA4, active compounds read low 0.976 | locus YNL307C, strain MCK1, active compounds read low 0.997 | locus YNL322C, strain KRE1 (second series), active compounds read low 1.01 | locus YNL322C, strain KRE1, active compounds read low 1 | locus YNR049C, strain mso1, active compounds read low 1.02 | locus YNR052C, strain pop2, active compounds read low 0.983 | locus YOL012C, strain htz1 0.825 | locus YOL147C, strain pex11, active compounds read low 0.991 | locus YOR001W, strain rrp6, active compounds read low 1.03 | locus YOR061W, strain CKA2, active compounds read low 0.984 | locus YOR069W, strain VPS5, active compounds read low 0.996 | locus YOR070C, strain gyp1, active compounds read low 1 | locus YOR080W, strain dia2, active compounds read low 1.02 | locus YOR083W, strain WHI5, active compounds read low 0.99 | locus YOR106W, strain vam3, active compounds read low 1 | locus YOR136W, strain idh2, active compounds read low 0.994 | locus YOR144C, strain elg1, active compounds read low 0.995 | locus YOR184W, strain ser1, active compounds read low 0.978 | locus YOR265W, strain rbl2, active compounds read low 1.01 | locus YOR270C, strain vph1, active compounds read low 1.05 | locus YOR290C, strain snf2, active compounds read low 0.991 | locus YOR316C, strain cot1, active compounds read low 0.986 | locus YPL051W, strain arl3, active compounds read low 0.995 | locus YPL078C, strain atp4, active compounds read low 1.03 | locus YPL106C, strain sse1, active compounds read low 1.01 | locus YPL240C, strain hsp82, active compounds read low 1.02 | locus YPL241C, strain CIN2, active compounds read low 1 | locus YPR119W, strain clb2, active compounds read low 0.992 | locus YPR141C, strain kar3, active compounds read low 0.985 | locus YPR163C, strain tif3, active compounds read low 0.975 | locus YPR167C, strain met16, active compounds read low 0.972 | strain wtn01, active compounds read low 0.984
